An excerpt weighted towards active compounds, which were near 2.7% of everything screened.
TCR-CD3 inh = blocks the human TCR-CD3 interaction; TAMRA-labeled TCR probe fluorescence, biochemical; AID 651800; inhibition, % at 9.4 µM; hit rate 0.37% among 360,000; in the data active means inhibition above about 19%;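 further: recombinant mutant TCR 2C K166C tagged with TAMRA read by polarization; 0% = receptor in buffer alone and 100% = receptor with positive control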
PAFAH1B2 inh = inhibitors of human PAFAH1B2; P68402; recombinant PAFAH1B2, FP-rhodamine activity probe, fluorescence polarization; inhibition, % at 3.39 µM; hit rate 1.2% among 340,000; AID 492953;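 active means inhibition above the mean of all tested compounds plus 3 SD, cut at about 24% in these data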;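 further: 0% = enzyme with DMSO and 100% = wells lacking PAFAH1B2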
Target sequence (P68402 whole entry, looked up): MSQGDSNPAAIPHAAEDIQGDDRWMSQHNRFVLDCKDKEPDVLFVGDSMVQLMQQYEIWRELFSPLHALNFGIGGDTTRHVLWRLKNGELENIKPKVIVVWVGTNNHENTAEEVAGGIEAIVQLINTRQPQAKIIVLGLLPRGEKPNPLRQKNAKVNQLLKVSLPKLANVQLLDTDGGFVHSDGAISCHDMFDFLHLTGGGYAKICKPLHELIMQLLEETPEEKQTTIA
PAFAH1B3 FP inh = PAFAH1B3 (human) inhibition. recombinant PAFAH1B3, FP-rhodamine probe, fluorescence polarization. inhibition, % at 3.39 µM. Q15102. hit rate 0.28% among 340,000;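 active means inhibition above the screen-wide average of all tested compounds plus 3 SD, cut at about 25% in these data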;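 further: 0% = enzyme with DMSO only and 100% = wells lacking PAFAH1B3 protein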
Target sequence (Q15102 whole entry, looked up): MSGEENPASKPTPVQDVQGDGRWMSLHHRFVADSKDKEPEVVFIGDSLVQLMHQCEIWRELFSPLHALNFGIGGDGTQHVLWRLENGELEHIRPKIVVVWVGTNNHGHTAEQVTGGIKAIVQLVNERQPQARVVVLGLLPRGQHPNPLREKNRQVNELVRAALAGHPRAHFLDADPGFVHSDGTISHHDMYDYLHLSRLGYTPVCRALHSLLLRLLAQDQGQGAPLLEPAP
PAFAH2 inh = PAFAH2 (human) inhibition | Q99487 | recombinant PAFAH2, FP-rhodamine activity probe, fluorescence polarization | inhibition, % at 3.39 µM | hit rate 0.99% among 340,000;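 active means inhibition above the mean over all tested compounds plus 3 SD, cut at about 30% in these data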;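 further: inhibitors block probe labeling of enzyme so polarization drops; 0% = enzyme with DMSO and 100% = wells lacking PAFAH2 protein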
pPAFAH FP inh = inhibitors of human plasma PAF acetylhydrolase (pPAFAH) | recombinant pPAFAH, FP-rhodamine probe fluorescence polarization | inhibition, % at 3.39 µM | hit rate 1.5% among 330,000;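 active means inhibition above the mean inhibition across the screen plus 3 SD, cut at about 25% in these data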;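 further: inhibitors block binding of the rhodamine activity-based probe so polarization drops; 0% = enzyme with DMSO and 100% = wells lacking pPAFAH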
* = called active by the depositor; . = not tested or not shown.

SMILES	TCR-CD3 inh	PAFAH1B2 inh	PAFAH1B3 FP inh	PAFAH2 inh	pPAFAH FP inh
Cc1ccccc1OCC(=O)NNC(=S)NC(=O)c1ccccc1[N+](=O)[O-]	9	8	1	1	9
CCCCNC(=O)C(c1ccc(OCC(=O)OC)c(C(=O)OC)c1)N(CCOC)C(=O)CCCCCN1C(=O)NC(c2ccc(-c3ccccc3)cc2)C(C(=O)OCc2ccccc2)=C1C (stereo not given)	5	.	.	.	49*
CCCC(C)(C)C(=O)N1CCC1(C)C(=O)Nc1cccc(OC)c1 (stereo not given)	3	.	.	.	.
COc1ccc(NC(=S)Nc2ccc3nsnc3c2)cc1	4	23	66*	41*	18
CC(=O)c1cnc(N(C)C)s1	-2	5	7	9	-2
CC(NC(=O)CSc1n[nH]c(=O)[nH]c1=O)C1CC2CCC1C2 (stereo not given)	3	27*	5	-3	0
COc1cccc(OCC(=O)N(Cc2nc(-c3ccc(Cl)cc3)no2)C(C)C)c1	5	-2	8	-7	26*
O=C1N=C(N2C=CC(=C3C=CNC=C3)C=C2)/C(=C/N=NC(=O)c2ccccc2O)S1	18	7	16	16	26*
COC(=O)c1ccccc1S(=O)(=O)NNC(=O)C12CC3CC(CC(C3)C1)C2	6	24*	11	80*	6
O=C(COC(=O)c1cccc(C(F)(F)F)c1)NC(=O)NC1CCCC1	-7	1	2	13	6
CCOc1ccc(CCNC(=O)CCS(=O)(=O)c2ccc(OC)cc2)cc1OCC	-1	0	-2	0	34*
CCN(CC(=O)Nc1ccccc1C(F)(F)F)C(=O)c1ccc(=O)n(Cc2ccccc2)n1	-5	-1	10	10	8
COc1ccccc1C(=O)N1CCC2CCN(C(=O)c3ccccc3)C2C1 (stereo not given)	-12	.	.	.	.
COc1ccc(NS(=O)(=O)c2cccc(C(=O)NCC3(N4CCCCC4)CCCCC3)c2)cc1	7	-1	7	-2	32*
CC(C)NC(=S)N/N=C1\CCCCC1C1CCCCC1 (stereo not given)	6	29*	7	5	8
CC(C)(C)C(=O)NCc1ccc(C(=O)CSc2nnc3n2CCCCC3)s1	-6	.	.	.	.
Cc1ccc2nc(Cl)c(/C=N/Nc3ccc(C(=O)O)cc3)cc2c1	10	4	10	-4	30*
COC(=O)c1ccc2nc(-c3ccc(F)cc3)c(CC3CCCCC3)n2c1	4	.	.	.	.
Cc1cccc(C(=O)Nc2sc(-c3ccccc3)cc2C(=O)O)c1	-6	33*	9	23	34*
COc1ccc(NS(=O)(=O)c2ccc(NC(=O)C3CCCO3)cc2)cc1 (stereo not given)	5	2	-1	-6	26*
Cc1ccnc(N2CCN(C(=O)CSc3nc4ccccc4nc3N3CCC(C)CC3)CC2)c1	-5	3	5	4	6
COc1ccc(CC(=O)NCCCCc2ccccc2)cc1OC	1	4	7	2	12
O=C(/C=C/c1ccc(Cl)cc1Cl)c1ccc[nH]1	4	-4	4	-10	5
Oc1cccc(Nc2nc(O)c(/C=C3\C=Nc4ccccc43)s2)c1	-19	15	-249	-21	28*
COc1ccc(C2=[N+](C)CCn3cccc32)c(OC)c1	7	5	10	-4	-2
SMILES	TCR-CD3 inh	PAFAH1B2 inh	PAFAH1B3 FP inh	PAFAH2 inh	pPAFAH FP inh
Cc1ccc(CSCCC(=O)NCCc2ccc(Cl)cc2)cc1	4	15	1	-2	6
COc1ccc(-n2c(C)cc(C(=O)CN3C(=O)NC4(CCCc5sccc54)C3=O)c2C)cc1 (stereo not given)	0	3	1	5	25*
CC1=C(C(=O)N2CCOCC2)CC(CC(=O)NCc2ccco2)C(=O)N1CCC1=CCCCC1 (stereo not given)	6	.	.	.	.
O=C(COC(=O)c1cccc(F)c1)Nc1cccc(S(=O)(=O)N2CCOCC2)c1	-13	.	.	.	.
CCc1ccccc1N1CSC2=C(C#N)C(c3cc(OC)c(OC)cc3OC)CC(=O)N2C1 (stereo not given)	-5	2	8	8	25*
CC(C)(C)OC(=O)[C@H]1[C@H](c2ccc([N+](=O)[O-])cc2)C2(C(=O)c3ccccc3C2=O)C2c3ccccc3C=NN21 (stereo not given in full)	0	84*	2	7	11
Cc1ccc(CNC(=O)CCSCc2cccc(F)c2)cc1	-9	25*	8	0	17
Cc1occc(=O)c1OC(=O)Nc1ccc(Cl)c(Cl)c1	73*	-52	-113	-101	-52
NC(=O)/C(=C/c1ccco1)C(N)=S	5	10	16	7	26*
CCOC(=O)c1c(C)[nH]c(C(=O)OC(C)C(=O)NC2(C#N)CCCCC2)c1C (stereo not given)	-4	.	.	.	.
COC(=O)[C@]12C[C@H](CC(=O)NCC34CC5CC(CC(C5)C3)C4)C(=O)N(Cc3ccc4c(c3)OCO4)C1=C[C@H](COCc1ccccc1)O[C@@H]2C	2	.	.	.	.
O=C(CN1C(=O)NC2(CCOc3ccccc32)C1=O)c1ccc(F)c(F)c1 (stereo not given)	8	-1	10	3	0
Cc1ccc(SCC(=O)NCCC2=CCCCC2)cc1	-4	50*	1	-2	5
Nc1cccc2c(O)cc(S(=O)(=O)O)cc12	.	71*	77*	67*	.
Cc1cccc(OCC(=O)N/N=C/C=C/c2ccco2)c1	7	0	-3	5	30*
O=C(CNC(=O)c1cc(S(=O)(=O)N2CCCCC2)ccc1N1CCOCC1)Nc1ccc(F)c(F)c1	-3	3	1	2	2
CC1=Nc2ccccc2/C1=C\c1sc(Nc2ccc(C)cc2)nc1O	-1	3	5	-1	28*
Cn1c(=O)oc2ccc(S(=O)(=O)Nc3ccc(Cl)cc3[N+](=O)[O-])cc21	-10	.	.	.	.
O=C(O)CN1C(=O)/C(=C\c2cccc(OCc3ccc(Cl)cc3Cl)c2)SC1=S	5	25*	1	25	.
Cc1cc(C)c(OCC(=O)Nc2ccc(N3CCOCC3)cc2)c(Br)c1	3	1	-4	-3	3
CCOC(=O)c1ccccc1NC(=O)CSc1nnc(C)c(=O)[nH]1	1	34*	12	7	2
CC1=C2CCCC[C@@]23C2C(=O)N(C)C(=O)[C@@H]2ON3OC1 (stereo not given in full)	6	.	.	.	.
CCOC(=O)N1CCc2c(sc(NC(=O)c3ccc(Cl)s3)c2C(N)=O)C1	.	.	.	.	25*
COCc1cccc(-c2csc(C(NC(C)=O)c3cccc(OC)c3)n2)c1 (stereo not given)	-6	.	.	.	.
O=C1C=C(c2cccc(CO)c2)C[C@@H](c2ccc(F)cc2)C1	3	-1	4	-1	3
O=C(CSc1nc2ccccc2o1)NCC1CCCO1 (stereo not given)	-12	24*	21	32*	2
Cc1ccc(CCNS(=O)(=O)c2ccc3c(c2)C(C)(C)C(=O)N3C)cc1	-7	11	0	-9	25*
Cc1n[nH]c(=S)n1/N=C/c1ccc(OCc2ccc(Cl)cc2)cc1	3	28*	6	10	5
O=C1/C(=C\c2ccco2)SC(=S)N1c1ccc(O)cc1	-5	-1	2	-6	34*
CCCc1cc(C(=O)OCC(=O)NCCc2ccccc2)sc1C	11	.	.	.	.

Bioassay records as filed in PubChem BioAssay.
